In PubChem BioAssay (NCATS):
Records with an inconclusive call do not appear. Where a call stands in place of a potency, no number is given. The source made the active and inactive calls. Calls follow the shape of the dose curve; as a rule, active = well fitted cell-killing curve with a large enough effect; inconclusive = small, poorly fitted or top-dose-only effect, or effect the other way; inactive = no such curve, though single readings can be large or run the other way.

Test: Quantitative High-Throughput drug screen in 47 multiple myeloma cell lines against the NCATS MIPE library collection: AMO1_DSMZ cell viability assay (AID 1918927; also: nearly all actives have a fitted effect of over 30% in size)
Settings: AMO1 myeloma cells viability, CellTiter-Glo ATP luminescence, 48 h; series mostly up to 45.8 µM
From the text: PI: Beverly A. Mock Ph.D.
Laboratory of Cancer Biology and Genetics,
Center for Cancer Research, National Cancer Institute,
National Institute of Health, Bethesda, Maryland
Drug resistance and disease progression are common in multiple myeloma (MM) patients, underscoring the need for new therapeutic combinations. […] We hypothesized that effective combinations would reduce MYC expression and enhance p16 activity. […] These preclinical data identify potentially useful drug combinations for evaluation in drug-resistant MM and reveal potential mechanisms of combined drug sensitivity.
Described herein is the primary MIPE qHTS used to cherrypick compounds. Validated compounds were then further tested for potential synergistic activiy.
[1] Peat TJ, Gaikwad SM, Dubois W, Gyabaah-Kessie N, Zhang S, Gorjifard S, Phyo Z, Andres M, Hughitt VK, Simpson RM, Miller MA, Girvin AT, Taylor A, Williams D, D'Antonio N, Zhang Y, Rajagopalan A, Flietner E, Wilson K, Zhang X, Shinn P, Klumpp-Thomas C, McKnight C, Itkin Z, Chen L, Kazandijian D, Zhang J, Michalowski AM, Simmons JK, Keats J, Thomas CJ, Mock BA. Drug combinations identified by high-throughput screening promote cell cycle transition and upregulate Smad pathways in myeloma. Cancer Lett. 2023 Aug 1;568:216284. doi: 10.1016/j.canlet.2023.216284. Epub 2023 Jun 24. PMID: 37356470; PMCID: PMC10408729.
SEQUENCE No. (e.g., 1, 2, 3, etc.); […] (e.g., Cells, Incubation, Reagent, etc.); VALUE and DESCRIPTION.
1; Cells; 5 uL; white, solid bottom 1536-well Greiner assay plate.
2; Compounds; 23 nL; Kalypsis pin tool (Wako USA) equipped with a 1536-well pin head to transfer to the assay plates.
3; Incubation; 48 hours; 37C incubation.
4; Reagent;5uL; CellTiter Glo (Promega).
5; Detector; 425V; Luminescence; Viewlux PerkinElmer.
NOTES (numbers refer to Sequence numbers above)
1. The cell-based screening methods employed in this study were like those previously published. Briefly, the corresponding myeloma cell lines were screened in 1,536-well plates with 500 cells, 5-uL per well for inhibition of cell viability (assessed by measuring ATP levels with CellTiterGlo).
2. NCATS MIPE 4.0 library of approved and investigational drugs were added using the Kalypsis pin tool. Wells treated with DMSO only for 100% viability and media only wells for 0% viability were used as controls.
3. The assay plates were covered and incubated for 48 hours in a 37C, 5% CO2 incubator with controlled humidity.
4. After 48 hours, CellTilter-GloTM luminescent substrate mix (Promega) reagent was added to the assay plate and plates we incubated for 5 min at room temperature.
5. Signal was measured as median relative luminescence units on a ViewLux (PerkinElmer) multiplate reader.
[1] Heske CM, Davis MI, Baumgart JT, Wilson K, Gormally MV, Chen L, Zhang X, Ceribelli M, Duveau DY, Guha R, Ferrer M, Arnaldez FI, Ji J, Tran HL, Zhang Y, Mendoza A, Helman LJ, Thomas CJ. Matrix Screen Identifies Synergistic Combination of PARP Inhibitors and Nicotinamide Phosphoribosyltransferase (NAMPT) Inhibitors in Ewing Sarcoma. Clin Cancer Res. 2017 Dec 1;23(23):7301-7311. doi: 10.1158/1078-0432.CCR-17-1121. Epub 2017 Sep 12. PMID: 28899971; PMCID: PMC6636827.
Potency is read from the fitted curve at half-maximal effect.

| SMILES | Potency |
| --- | --- |
| CC(C)C[C@H](CN)CC(=O)O | inactive |
| C[C@]12CC[C@@H]3c4ccc(OC(=O)N(CCCl)CCCl)cc4CC[C@H]3[C@@H]1CC[C@@H]2OP(=O)(O)O | inactive |
| CN1C(=O)CCS(=O)(=O)C1c1ccc(Cl)cc1 (stereo not given) | inactive |
| CC(NC(C)(C)C)C(=O)c1cccc(Cl)c1 (stereo not given) | inactive |
| C[C@]12CC[C@H]3[C@@H](CC[C@@]45O[C@H]4C(O)=C(C#N)C[C@]35C)[C@H]1CC[C@H]2O | inactive |
| COc1cc(OC)c(OC)cc1C=O | inactive |
| O=C(O)CCCc1ccc(N(CCCl)CCCl)cc1 | inactive |
| C[C@](O)(CS(=O)(=O)c1ccc(F)cc1)C(=O)Nc1ccc(C#N)c(C(F)(F)F)c1 | 662 nM (active) |
| CCC1(c2ccc(N)cc2)CCC(=O)NC1=O (stereo not given) | inactive |
| CC(C)c1cccc(C(C)C)c1O | inactive |
